# Screens (PubChem BioAssay)
# Cycloheximide cs = Cycloheximide Counterscreen for Small Molecule Inhibitors of Shiga Toxin | cell reporter, cycloheximide protein synthesis inhibition counterscreen | max response, % | 300,000 compounds, 12% hits | AID 2314, 2010; in the data active = max response mostly above about 13%, no sharp cut-off; inactive = mostly below about 14%; note: read at 38.3 µM for the half of the compounds with a filed dose; 0% is about no effect
# Shiga inhibitor = A qHTS for Small Molecule Inhibitors of Shiga Toxin. 290,000 compounds, 9.2% hits. inhibition, % at 38.7 µM. AID 2315, 2010. Vero cells, Shiga toxin protein synthesis inhibition reporter; in the data active = inhibition mostly above about 28%, no sharp cut-off; inactive = mostly below about 43%; note: 0% is about no effect
# Pf growth 96h = Primary qHTS for delayed death inhibitors of the malarial parasite plastid, 96 hour incubation; P. falciparum luciferase reporter growth, 96 h; Potency, µM (series often up to 28.7 µM), for the others: at the top dose activity change, negative = inhibition, usual class: inhibitors; 320,000 compounds, 6.9% hits; note: potency is the fitted concentration of half-maximal effect; % is set by controls: 0 for no effect and ±100 for the full control effect
#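 Erythrocytes infected with luciferase-expressing P. falciparum were dispensed at 2% hematocrit and 0.05% parasitemia (final), then incubated with compounds 96 hours at 37 C in 5% CO2. Luminescence after detection reagent addition reported growth.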
# Pf growth 48h = Primary qHTS for delayed death inhibitors of the malarial parasite plastid, 48 hour incubation. 310,000 compounds, 5.9% hits. P. falciparum luciferase growth in erythrocytes, 48 h. Potency, µM (top dose mostly 28.7 µM), inactives show top-dose activity change, negative = inhibition, usual class: inhibitors; note: potency is the fitted concentration of half-maximal effect; % is set by controls: 0 for no effect and ±100 for the full control effect
#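 Compounds are pin-transferred into medium, infected erythrocytes (2% hematocrit, 0.1% parasitemia final) are added, and plates sit one parasite generation at 37 C in 5% CO2. Detection reagent is then added and luminescence measured.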
# An asterisk follows results filed as active; ? = inconclusive; / = no result given. In the library only some 21% were active in any assay of this set; here they are far more common. Unless noted, calls come from the whole dose curve; as a rule, active = well fitted inhibition curve with a large enough effect; inconclusive = small, poorly fitted or top-dose-only effect, or another doubt; inactive = no such curve, though single readings can be large or run the other way.
SMILES,Cycloheximide cs,Shiga inhibitor,Pf growth 96h,Pf growth 48h
CC(=NC1CCCCC1)C1=C(O)c2ccccc2C1=O,46.1*,49.7,?,/
COC(=O)[C@@]1(Cc2ccc(F)cc2)[C@H]2c3cc(C(=O)N4CCCC4)n(Cc4ccc(C(F)(F)F)nc4)c3C[C@H]2CN1C(=O)c1ccccc1,-6.2,-3.2,2.08µM*,?
CCOC(=O)N1CCC(=NNC(=O)COc2ccc(OC)cc2)CC1,-6.4,-1.1,-18.6%,-5.9%
N#CCSc1nc(-c2ccccc2)cs1,29.6*,49.8*,/,37.1%
COC(=O)/C(=C\c1ccc([N+](=O)[O-])o1)NC(=O)c1ccccc1,-4.0,-12.6,13.1µM*,/
CSCCC(NC(=O)c1ccccc1Cl)C(=O)Nc1ccc(C)c(S(=O)(=O)N2CCOCC2)c1 (configuration not stated),/,/,?,9.28µM*
CCOC(=O)C1CCN(C(=O)Nc2ccc(NC(=O)C3CCN(C(=O)OCC)CC3)cc2)CC1,-1.3,-15.5,-34.1%,-14.4%
COc1ccc(S(=O)(=O)NC2CC(C)(C)NC(C)(C)C2)c2ccccc12,-3.8,-5.7,2.4%,?
CCN1C(=O)/C(=C\c2ccc(-c3cccc(C(=O)OC)c3)o2)SC1=Nc1ccc(C(=O)O)cc1,-3.6,-4.5,?,?
COc1ccccc1-n1cc2c([N+](=O)[O-])cc([N+](=O)[O-])cc2n1,1.1,-6.9,17.1%,?
